Data on 20 compounds can be found in PubChem BioAssay (NCATS).

The structures appear in SMILES notation. Results filed as inconclusive are left out. Calls of active or inactive are those of the source. Calls follow the shape of the dose curve; as a rule, active = well fitted inhibition curve with a large enough effect; inconclusive = small, poorly fitted or top-dose-only effect; inactive = flat fitted curve, though single readings scatter.

What all share (experiment): qHTS profiling for inhibitors of Plasmodium falciparum proliferation (AID 504749); also: nearly all actives have a fitted effect of over 60% in size
What all share (details): P. falciparum in erythrocytes, SYBR Green DNA, 72 h; series mostly up to 28.7 µM
On the technique in general: qHTS replaces the single test concentration by a dilution series.

The test system of one test is CP286. A digest of the protocol: (§1)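 SYBR Green fluorescence of parasite DNA, read after lysis and overnight dark incubation, measured growth over 72 h in erythrocyte culture at 0.3% parasitemia and 2.5% hematocrit. Data normalised to DMSO and 0.29 uM artemisinin, with plate-drift correction.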
A further test relates to CP291. A digest of the protocol: as §1
The subject of another test is CP305. In outline: as §1
The subject of the next test is CP315. A digest of the protocol:
as §1

The next test deals with CP325. A digest of the protocol: as §1
The next test relates to CP329. In outline: as §1
A further test has as its system DIV17. In outline:
as §1

In the next test the test system is DIV30. In outline: as §1
In the next test the test system is Dd2. A digest of the protocol: as §1
A further test concerns ECU. In outline: as §1
The subject of another test is FAB9. In outline: as §1
The test system of another test is GB4. A digest of the protocol: as §1
The next test has as its system ICS. In outline:
as §1

The next test relates to CP269. In outline: as §1
A further test has as its system CP335. A digest of the protocol:
as §1

The test system of the next test is DFO2036. A digest of the protocol:
as §1

For a further test, the system named is DIV14. In outline:
as §1

The test system of a further test is JCK. In outline: as §1
The test system of a further test is CP297. A digest of the protocol: as §1
The next test concerns HB3. A digest of the protocol:
as §1
Potency is read from the fitted curve at half-maximal effect.

For `CNCC[C@H](Oc1cccc2ccccc12)c1cccs1`, the Potency is 12.6 µM (active) with CP286; 3.01 µM (active) in the test on DIV17; 10.7 µM (active) in the test with DIV30; 6.31 µM (active) with Dd2; 11.2 µM (active) in the test with ECU; 12 µM (active) in the test with GB4. Besides, the Potency in the test on ICS is 3.16 µM (active). Besides, the Potency result with CP291, in the test on CP305, in the test with CP315, in the test with CP325, in the test with CP329 and with FAB9 was “inactive” in each case.

Turning to `CCCc1nc(C)c2c(=O)[nH]c(-c3cc(S(=O)(=O)N4CCN(CC)CC4)ccc3OCC)nn12`, the Potency result with CP269, in the test on CP291, in the test on CP305, in the test with CP315, with CP325 and in the test on CP329 was “inactive” in each case. The Potency entry in the test with CP335, in the test with DFO2036, with Dd2, in the test with FAB9, in the test with GB4 and with JCK was “inactive” throughout. For the same compound, the figures for the Potency in the test on DIV14, in the test with DIV17 and in the test with ICS were 5.36 µM (active), 10.7 µM (active) and 4.47 µM (active), respectively.

For the compound `COc1ccc(C(=O)CC(=O)c2ccc(C(C)(C)C)cc2)cc1`, the Potency entry with CP269, with CP291, in the test with CP297, in the test on CP305, in the test with CP315 and in the test with CP325 was “inactive” in each case. The Potency result with CP329, in the test on CP335, in the test on DFO2036, in the test with DIV14, in the test with DIV17 and in the test on DIV30 was “inactive” each time. Besides, the Potency result in the test on ECU, in the test on FAB9, in the test on GB4 and in the test with JCK was “inactive” throughout.

Take `COc1c(N2CCNC(C)C2)c(F)cc2c(=O)c(C(=O)O)cn(C3CC3)c12` (centres undefined): the Potency entry in the test on CP305, in the test on CP315, in the test with CP325, in the test on CP329, in the test on CP335 and in the test on DFO2036 was “inactive” throughout. In addition, the Potency entry with DIV14, with DIV17, with DIV30, in the test with ECU, in the test with FAB9 and with GB4 was “inactive” in each case. For the same compound, the Potency entry in the test on HB3, in the test with ICS and with JCK was “inactive” each time.

On to `CC(C)(C)C(=O)OCOP(=O)(COCCn1cnc2c(N)ncnc21)OCOC(=O)C(C)(C)C`, for which the Potency result with CP291, with CP305, with CP315, in the test with CP325, with CP329 and with DIV30 was “inactive” in each case. Moreover, the Potency result in the test with ECU, in the test on FAB9 and in the test with JCK was “inactive” in each case.

For `N[C@@H](Cc1ccc(O)c(O)c1)C(=O)O`, the Potency entry in the test with CP269, with CP291, in the test with CP297, in the test on CP305, in the test with CP315 and in the test on CP325 was “inactive” each time. Also, the Potency entry in the test on CP329, in the test with DIV14, with DIV17, in the test on DIV30 and in the test with GB4 was “inactive” each time.

As to `Cc1oc(=O)oc1CN1CCN(c2cc3c(cc2F)c(=O)c(C(=O)O)c2n3C(C)S2)CC1` (centres undefined), the Potency in the test on CP286 is 7.94 µM (active); with CP335 it was 6.01 µM (active); in the test with DFO2036, 7.94 µM (active); in the test with DIV14 it was 15.1 µM (active); in the test on DIV17 it was 16.9 µM (active); with Dd2, 7.08 µM (active). For the same compound, the Potency is 10 µM (active) with ECU, 7.57 µM (active) with GB4, 8.91 µM (active) in the test with HB3 and 7.08 µM (active) in the test on ICS. For the same compound, the Potency result in the test with CP315 was “inactive”.

Take `CCOC(=O)c1ccc(C#Cc2ccc3c(c2)C(C)(C)CCS3)nc1`: the Potency entry with CP269, with CP297, in the test on CP315, in the test on CP325, in the test on CP329 and in the test on DFO2036 was “inactive” throughout. In addition, the Potency result in the test on DIV17, with DIV30, in the test with Dd2, in the test with ECU, with FAB9 and in the test with GB4 was “inactive” throughout. Further, the Potency entry in the test on HB3 and with JCK was “inactive” each time.

Take `CCCCCCNC(=O)n1cc(F)c(=O)[nH]c1=O`: the Potency is 7.08 µM (active) with CP286; 12 µM (active) with CP291; 5.36 µM (active) in the test on CP335; 5.36 µM (active) in the test with DIV14; 8.49 µM (active) in the test on DIV17; 13.5 µM (active) with DIV30. The Potency was 8.49 µM (active) in the test with GB4, 8.91 µM (active) in the test with HB3 and 4.47 µM (active) in the test on ICS.

`NC(=O)N1c2ccccc2CC(=O)c2ccccc21`: the Potency entry in the test with CP269, with CP286, with CP297, in the test on CP305, in the test with CP315 and in the test on CP325 was “inactive” each time. In addition, the Potency result in the test with CP335, in the test on DFO2036, with DIV14, with DIV17, in the test on DIV30 and with Dd2 was “inactive” each time. The Potency entry in the test with ECU, with FAB9, in the test on GB4, in the test with HB3, with ICS and in the test with JCK was “inactive” each time.

On to `CC(N)C12CC3CC(CC(C3)C1)C2` (centres undefined), for which the Potency entry in the test with CP269, in the test with CP315, in the test with DFO2036, in the test with Dd2, in the test on ECU and with FAB9 was “inactive” each time. For the same compound, the Potency result in the test on HB3 and in the test on ICS was “inactive” throughout. Also, the Potency in the test with CP297 is 7.57 µM (active); in the test on GB4 it was 6.75 µM (active).

Take `COc1nc(N)nc2c1ncn2[C@@H]1O[C@H](CO)[C@@H](O)[C@@H]1O`: the Potency result in the test on CP269, in the test on CP286, in the test with CP305, with CP315, with CP325 and in the test on CP329 was “inactive” in each case. The Potency entry with CP335, in the test on DFO2036, with DIV14, with DIV17, with DIV30 and in the test with Dd2 was “inactive” each time. Moreover, the Potency result in the test on ECU, in the test on FAB9, in the test on GB4, in the test with HB3, in the test on ICS and in the test with JCK was “inactive” throughout.

Consider `CCOc1cc(N)c(Cl)cc1C(=O)NCC1CN(Cc2ccc(F)cc2)CCO1` (centres undefined), for which the Potency was 13.5 µM (active) with CP269; 3.98 µM (active) in the test with CP286; 12 µM (active) with CP291; 10.7 µM (active) in the test on CP305; 13.5 µM (active) with CP329; 6.75 µM (active) in the test on CP335. The Potency with ECU is 10 µM (active); in the test with GB4, 12 µM (active); in the test on HB3, 8.91 µM (active); with ICS it was 3.98 µM (active).

Turning to `COc1cc2c(Nc3ccc(Br)cc3F)ncnc2cc1OCC1CCN(C)CC1`, the Potency in the test with CP269 is 5.36 µM (active); in the test with CP286, 3.98 µM (active); with CP291 it was 3.79 µM (active); with CP305, 2.39 µM (active); in the test on CP325, 10.7 µM (active); with CP335 it was 4.26 µM (active). Further, the Potency was 0.794 µM (active) with DFO2036; 1.51 µM (active) in the test with DIV14; 2.39 µM (active) with DIV17; 8.91 µM (active) with Dd2; 3.16 µM (active) with ECU; 10 µM (active) in the test with FAB9. In addition, the Potency with GB4 was 1.51 µM (active); in the test on HB3 it was 5.01 µM (active); in the test on ICS, 3.98 µM (active). Further, in the test on CP315, the Potency result was “inactive”.

As to `CCCCOc1ccc(CC(=O)NO)cc1`, the Potency with CP286 was 3.98 µM (active); with CP291, 3.22 µM (active); in the test with CP305, 4.55 µM (active); with CP329, 3.22 µM (active); in the test on CP335, 1.61 µM (active); with DFO2036, 2.82 µM (active). In addition, the Potency in the test with DIV14 was 1.44 µM (active); with DIV17, 2.87 µM (active); in the test with DIV30 it was 2.56 µM (active); in the test with Dd2, 3.55 µM (active); in the test on GB4 it was 3.22 µM (active); in the test on HB3 it was 3.98 µM (active). Besides, the Potency in the test with ICS is 3.16 µM (active).

Regarding `O=C(O)c1cn(C2CC2)c2cc(N3CCNCC3)c(F)cc2c1=O`, the Potency entry in the test on DIV17, in the test with ECU, in the test with FAB9 and in the test on JCK was “inactive” throughout. Further, the Potency in the test on Dd2 and in the test on ICS was 3.16 µM (active) in each case.

As to `CCn1cc(C(=O)O)c(=O)c2cc(F)c(N3CCNCC3)cc21`, the Potency result in the test with CP315, with CP329, in the test on DIV14, with DIV17, in the test on DIV30 and in the test with ECU was “inactive” each time. Further, the Potency entry in the test with FAB9, in the test on HB3 and with JCK was “inactive” in each case.

On to `CN1CCCC(n2nc(Cc3ccc(Cl)cc3)c3ccccc3c2=O)CC1` (centres undefined), for which the Potency entry in the test on CP269, in the test with CP305, in the test on CP315, with CP325, in the test with CP329 and with DFO2036 was “inactive” throughout. For the same compound, the Potency entry in the test with DIV30, in the test with FAB9 and in the test with HB3 was “inactive” throughout. For the same compound, the Potency is 7.57 µM (active) with DIV14, 7.57 µM (active) in the test on DIV17, 11.2 µM (active) in the test with Dd2 and 8.91 µM (active) in the test on ICS.

Regarding `Oc1c(Cl)cc(Cl)c2cccnc12`, the Potency result in the test on CP315, with Dd2, with FAB9, with HB3 and with JCK was “inactive” in each case. Besides, the Potency with CP329 is 10.7 µM (active); in the test on DFO2036 it was 10 µM (active); with GB4, 12 µM (active); in the test with ICS it was 7.94 µM (active).

In the case of `CNC(=O)c1cc(Oc2ccc(NC(=O)Nc3ccc(Cl)c(C(F)(F)F)c3)cc2)ccn1`, the Potency with CP297 is 9.53 µM (active); in the test with DIV14, 2.69 µM (active); in the test on DIV17, 3.01 µM (active); in the test on DIV30, 1.07 µM (active); with ECU, 8.91 µM (active); in the test with GB4, 13.5 µM (active). The values for the Potency with HB3 and in the test on ICS were 11.2 µM (active) and 1.12 µM (active), respectively. The Potency entry in the test on FAB9 is “inactive”.
